“And” between values parts separate entries of the source, which are not always exact repeats. Equal entries are not always repeated. Results filed as inconclusive are left out. Some structures have more than one record in an assay (separate samples or runs), and their calls can disagree. The source made the active and inactive calls. Calls come from the whole dose curve; as a rule, active = well fitted curve in the direction sought with a large enough effect; inconclusive = small, poorly fitted or top-dose-only effect, or another doubt; inactive = no such curve, though single readings can be large; an effect the other way counts as inactive or inconclusive.

Test [1] can be described thus: Viability qHTS for spleen associated tyrosine kinase inhibitor (SYKi) naive MV4-11 cells (AID 1963823). Note: nearly all actives have a fitted effect of over 40% in size. Note: potency is the fitted concentration of half-maximal effect. In outline:
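Viability of MV4-11 AML cells lacking prior SYK inhibitor exposure is scored by CellTiter-Glo luminescence following 72 hr compound incubation at 37 C, 5% CO2, seeded at 500 cells per well.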

The nature of test [2]: Viability qHTS for spleen associated tyrosine kinase inhibitor (SYKi) drug resistant MV4-11 cells (AID 1963824). Note: nearly all actives have a fitted effect of over 35% in size. Note: potency is the fitted concentration of half-maximal effect. The gist of the method: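 CellTiter-Glo luminescence, read 10 min after reagent addition, reports viability after a 72 hr compound exposure. Cells are an MV4-11 line made resistant to SYK inhibition, seeded at 500 per well onto compound-containing plates.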
Test [3] in a line: Quantitative highthroughput screen to assess conditional lethalithy of NOMO1 cells grown in RPMI1640 with dialyzed fetal bovine serum (RPMI+ds) (AID 1963877).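 Note: series mostly up to about 46 µM; 100% = DMSO control wells and 0% = empty wells; nearly all actives have a fitted effect of over 30% in size.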 The gist of the method: (§1)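 Each medium arm—HPLM with 10% dialyzed FBS, or RPMI1640 with 5 mM glucose and 10% untreated or dialyzed FBS—was screened against an 11-point, 3-fold compound titration for 48 h at 37 °C, with CellTiter-Glo luminescence as endpoint.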

The nature of test [4]: Quantitative highthroughput screen to assess conditional lethalithy of P12 Ichikawa cells grown in Human Plasma-Like Medium with dialyzed fetal bovine serum (HPLM+ds) (AID 1963879). Note: series mostly up to about 46 µM; nearly all actives have a fitted effect of over 35% in size. Particulars: Potency: viability. The gist of the method: as §1
The nature of test [5]: Quantitative highthroughput screen to assess conditional lethalithy of P12 Ichikawa cells grown in RPMI1640 with untreated serum (RPMI+s) (AID 1963881).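 Note: series mostly up to about 46 µM; 100% = DMSO wells and 0% = empty wells without cells; nearly all actives have a fitted effect of over 35% in size.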 Particulars: Potency: viability. The gist of the method: as §1
Test [6] in a line: Cellular viability qHTS for adrenocortical cancer (ACC) cell line NCI-H295R (AID 1963990). Note: nearly all actives have a fitted effect of over 60% in size. Note: potency is the fitted concentration of half-maximal effect. The gist of the method: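 IC50 and maximal efficacy derive from four-parameter logistic modelling of titration curves, with reads scaled between DMSO-only wells (0%) and doxorubicin hydrochloride (100% inhibition). Compounds spanned up to 46 uM over 48 h.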
Background: Quantitative high-throughput screening tests each substance at several concentrations.

Test [7] in a line: Quantitative highthroughput screen to assess conditional lethalithy of NOMO1 cells grown in RPMI1640 with untreated serum (RPMI+s) (AID 1963876).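 Note: 100% = DMSO wells and 0% = empty wells without cells; nearly all actives have a fitted effect of over 35% in size.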 In outline:
as §1

Test [8] can be described thus: Quantitative highthroughput screen to assess conditional lethalithy of NOMO1 cells grown in Human Plasma-Like Medium with dialyzed fetal bovine serum (HPLM+ds) (AID 1963878). The gist of the method:
as §1

Test [9] can be described thus: Quantitative highthroughput screen to assess conditional lethalithy of SEM cells grown in Human Plasma-Like Medium with dialyzed fetal bovine serum (HPLM+ds) (AID 1963882). In outline: as §1
Test [10] can be described thus: Cellular viability qHTS for adrenocortical cancer (ACC) cell line SW-13 (AID 1963989).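 Note: cells grown in serum-free medium with ITS supplement; % is set by controls: 0 for no effect and ±100 for the full control effect; nearly all actives have a fitted effect of over 65% in size.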 Particulars: SW-13 ACC cells viability, CellTiter-Glo, 48 h; activity (max response): stronger effect = lower value. In outline:
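Luminescent ATP read-out (CellTiter-Glo, 20 min at room temperature) measured metabolically competent SW-13 cells after 48 h compound treatment. Final concentrations spanned up to 46 uM; bortezomib served as positive control.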

`Cc1cn(C[C@H](N)C(=O)O)c(=O)n(Cc2cc(-c3ccccc3)sc2C(=O)O)c1=O`: the Potency entry in test [1] and in [2] was “inactive” in each case.
Regarding `CCC(C)(C#N)O[C@@H]1O[C@H](CO)[C@@H](O)[C@H](O)[C@H]1O` (some centres not stated), the Potency result in test [1] and in test [2] was “inactive” throughout.
On to `NNc1ccccc1`, for which the Potency entry in [1] and in test [2] was “inactive” in each case.
For `CC[C@@H]1C[C@H]2CC[C@H](O2)[C@H](C)C(=O)O[C@@H](C)C[C@@H]2CC[C@@H](O2)[C@@H](C)C(=O)O[C@H](CC)C[C@H]2CC[C@H](O2)[C@H](C)C(=O)O[C@@H](C)C[C@@H]2CC[C@@H](O2)[C@@H](C)C(=O)O1`, the Potency was 30.6 nM (active) in test [1] and 19.3 nM (active) in [2].
As for `Fc1cc(F)c2c(c1)C1C=CCC1C(c1cccnc1)N2` (configuration not stated), the Potency is 3660 nM (active) in test [1] and 2910 nM (active) in test [2].
Taken in the same sequence, the figures for `COc1ccc2c(c1)[nH]c1c(C)nccc12` were 13000 nM (active) and 14600 nM (active).
Take `COc1ccc(CN(C(=O)[C@@H](N)Cc2c(C)cc(C(N)=O)cc2C)[C@@H](C)c2ncc(-c3ccccc3)[nH]2)cc1C(=O)O`: the Potency entry in [1] and in [2] was “inactive” throughout.
`Cc1sc2c(c1C)C(c1ccc(Cl)cc1)=N[C@@H](CC(N)=O)c1nnc(C)n1-2`: the Potency in test [1] was 83.3 nM (active); in test [2] it was 82 nM (active) and 83.3 nM (active).
Take `COc1cc2cc(c1Cl)N(C)C(=O)C[C@H](OC(=O)C(C)C)[C@]1(C)O[C@@H]1[C@H](C)[C@@H]1C[C@@](O)(NC(=O)O1)[C@H](OC)/C=C/C=C(\C)C2`: the Potency result in [1] and in test [2] was “inactive” in each case.
Turning to `C=C(CO)C(=O)O[C@H]1C/C(C)=C/CC/C(CO)=C/[C@H]2OC(=O)C(=C)[C@H]12`, the Potency result in test [1] and in test [2] was “inactive” throughout.
As for `COC1C(O)C(C)OC(OC2C(CO)O[C@@H](O[C@@H]3CC4CCC5C(CC[C@]6(C)[C@@H](C7=CC(=O)OC7)CC[C@]56O)[C@@]4(C)[C@H](OC(C)=O)C3)C(O)C2O)C1O` (some centres not stated), the Potency in test [1] was 2430 nM (active); in test [2] it was 1090 nM (active).
Turning to `C[C@]12CC[C@@H](O)C[C@@H]1CC[C@@H]1[C@@H]2CC[C@]2(C)C(=O)[C@@H](Br)C[C@@H]12`, the figures for the Potency in [1] and in test [2] were 16400 nM (active) and 11600 nM (active), respectively.
Take `CC(C)(O)/C=C/C(=O)[C@](C)(O)[C@H]1[C@H](O)C[C@@]2(C)[C@@H]3CC=C4[C@@H](C[C@H](O)C(=O)C4(C)C)[C@]3(C)C(=O)C[C@]12C`: the values for the Potency in test [1] and in test [2] were 317 nM (active) and 282 nM (active), respectively.
The matching figures for `COC(=O)C1(C)CCC(O)C2(C)c3c(O)cc(C(C)C)cc3C(O)C(OC(C)=O)C12` (configuration not stated): “inactive” and “inactive”.
As to `CC[C@H]1/C=C\C=C/C[C@@H](C)[C@H](O)[C@@](C)(O)C(=O)[C@@H](C)[C@H](O)[C@@H](C)C(=O)[C@@H](C)[C@H](O)[C@@H](C)/C=C\C(=O)O[C@@H]2[C@H](C)[C@H](CC1)O[C@]1(CC[C@H](C)[C@H](C[C@@H](C)O)O1)[C@H]2C`, the Potency in test [1] is 9.2 nM (active); in test [2], 6.5 nM (active).
The matching figures for `C=C1[C@@H](C)[C@H]2[C@H](Cc3ccccc3)NC(=O)[C@]23[C@H](OC(C)=O)/C=C/[C@](C)(O)C(=O)[C@@H](C)C/C=C/[C@H]3[C@@H]1O`: 1460 nM (active) and 731 nM (active).
The matching figures for `C[C@@]12C[C@@H](c3ccoc3)OC(=O)C1CC[C@]1(C)[C@H]2[C@H]2C=C[C@]1(O)C(=O)O2` (some centres not stated): “inactive” and “inactive”.
Taken in the same sequence, the figures for `CC[C@H]1CN2CC[C@H]1C[C@@H]2[C@@H](O)c1ccnc2ccc(OC)cc12` were “inactive” and “inactive”.
Take `CC(N)Cc1c[nH]c2ccccc12` (configuration not stated): the Potency entry in test [1] and in test [2] was “inactive” each time.
`COC1C(O)C(OC2CCC3(C=O)C(CCC4C3CCC3(C)C(C5=CC(=O)OC5)CCC43O)C2)OC(C)C1OC1OC(CO)C(O)C(O)C1O` (configuration not stated): the Potency in test [1] was 153 nM (active); in test [2] it was 172 nM (active).
For the compound `CC1=CC2OC3CC(O)[C@](C)([C@@]2(C)C(O)C1=O)[C@]31CO1` (some centres not stated), the Potency in [1] and in [2] was 1840 nM (active) each time.
As for `CO[C@@H]1[C@H](O)[C@@H](O[C@@H]2C[C@H]3CC[C@@H]4C(CC[C@]5(C)[C@@H](C6=CC(=O)OC6)CC[C@]45O)[C@@]3(C)[C@H](O)C2)O[C@H](C)[C@@H]1O` (some centres not stated), the Potency in test [1] is 63.2 nM (active); in [2] it was 28.2 nM (active).
In the case of `COc1ccc(C(=O)c2c(C)n(CCN3CCOCC3)c3ccccc23)cc1`, the values for the Potency in test [1], in [2] and in [6] were 26600 nM (active), 16600 nM (active) and 14600 nM (active), respectively. Further, the Potency entry in [3], in test [4] and in test [5] was “inactive” throughout.
For `Cn1c(CCCC(=O)O)nc2cc(N(CCCl)CCCl)ccc21`, the Potency entry was “inactive and 11.8 µM (active)” in test [1]; “inactive and 11.8 µM (active)” in [2]. For the same compound, the Potency entry in test [7], in test [8], in test [9] and in test [6] was “inactive” in each case. The activity (max response) in test [10] is 2.81% (inactive) and -9.72% (inactive).

These data come from PubChem BioAssay (NCATS).
